# Source: publication PMC5540273 (PLoS ONE, 2017)
# Tested on: TXK
# Conditions: concentration: 1 μM, replicates: in singlicate; n = 1
# 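Also: KINOMEscan kinase panel screen.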
row,SMILES,%Inh
1,COC(=O)Nc1nc2cc(Oc3ccc(NC(=O)Nc4cc(F)ccc4F)cc3)ccc2[nH]1.Cl [GW701424],88%
2,O=c1cc(N2CCOCC2)nc2n(Cc3cccc(Cl)c3Cl)c(C3CC3)nn12 [GSK2358994],7%
3,Nc1nccc(-c2c(-c3ccc(F)cc3)ncn2C2CCN(CC(F)(F)F)CC2)n1 [SB-236560],0%
4,O=C(Nc1cccc(-c2nn3ncccc3c2-c2ccnc(Nc3cccc(C(F)(F)F)c3)n2)c1)c1c(F)cccc1F [GSK299495],76%
5,CSc1ccc(-c2cc3ncnc(SCC(=O)O)c3s2)cc1,0%
6,Cn1ccc2ncnc(Oc3ccc(NC(=O)Nc4ccncc4)c(Cl)c3)c21,0%
7,O=c1cc(N2CCOCC2)nc2n(Cc3cccc4ccccc34)ccn12 [GSK2333389],0%
8,CCc1nc(-c2cccc(C)c2)c(-c2ccnc(NCc3ccccc3)c2)s1,0%
9,CC(C)(C)n1cnc2c(N)ncnc21 [SKF-97359],0%
10,COc1ccc(CNC(=O)NC2CCN(c3ccnc(Nc4ccc(OC)cc4)n3)C2)cc1 (centres unmarked) [GSK1379727],0%
11,Fc1ccc(-c2ncn(CCCN3CCOCC3)c2-c2ccccn2)cc1 [SB-211742],5%
12,O=c1cc(N2CCOCC2)nc2n(Cc3cccc(F)c3)ccn12 [GSK2297430],4%
13,COc1cc(Nc2nccc(N3CCC(NC(=O)c4cccc(NC(C)=O)c4)C3)n2)cc(OC)c1OC (centres unmarked) [GSK1379754],7%
14,Cc1cccc(Cn2ccn3c(=O)cc(N4CCOCC4)nc23)c1 [GSK2297542],0%
